The list is not random: actives were taken first. Their share in the collection is about 0.92%.
TDP1 block = qHTS Assay for Inhibitors of Tyrosyl-DNA Phosphodiesterase (TDP1); Tyrosyl-DNA phosphodiesterase 1 (Homo sapiens), Q9NUW8; recombinant TDP1, AlphaScreen DNA substrate cleavage; Potency, µM (titrated, usually from 130 µM), without a hit: at the top dose activity change, negative = inhibition, most hits filed as inhibitors; 350,000 tested, 0.28% active; AID 485290, 2010; note: nearly all actives have a fitted effect of over 40% in size
Target sequence (Q9NUW8 whole entry, looked up): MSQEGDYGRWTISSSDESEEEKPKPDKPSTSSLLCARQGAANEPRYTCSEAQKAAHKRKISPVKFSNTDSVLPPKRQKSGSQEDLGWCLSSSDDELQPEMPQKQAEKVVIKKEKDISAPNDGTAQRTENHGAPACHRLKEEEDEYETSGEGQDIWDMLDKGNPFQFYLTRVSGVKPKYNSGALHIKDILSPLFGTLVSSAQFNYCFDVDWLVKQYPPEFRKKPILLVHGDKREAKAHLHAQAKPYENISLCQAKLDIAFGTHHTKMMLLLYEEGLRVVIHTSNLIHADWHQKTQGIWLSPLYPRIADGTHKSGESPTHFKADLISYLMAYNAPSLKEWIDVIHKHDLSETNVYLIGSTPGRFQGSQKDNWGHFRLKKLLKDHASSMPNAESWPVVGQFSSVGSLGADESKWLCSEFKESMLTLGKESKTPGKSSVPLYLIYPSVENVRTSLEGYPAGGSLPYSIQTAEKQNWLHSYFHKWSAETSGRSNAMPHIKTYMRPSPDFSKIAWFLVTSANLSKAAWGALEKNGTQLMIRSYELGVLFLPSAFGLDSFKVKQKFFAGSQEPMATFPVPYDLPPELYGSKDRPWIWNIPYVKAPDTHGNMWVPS
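Compounds were preincubated with Tdp1 (1 nM final) for 15 min at room temperature before substrate (15 nM final) started a 5 min reaction; beads (10 ug/ml final) were then added for 10 min before AlphaScreen detection.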
BLM helicase inh = qHTS Assay for Inhibitors of Bloom's syndrome helicase (BLM); Potency, µM (titrated, usually from 56.1 µM), for inactives: top-dose activity change, negative = inhibition, usual class: inhibitors; AID 2528, 2010; recombinant BLM DNA unwinding, fluorescence dequenching; 350,000 tested, 0.2% active;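 note: plate controls were vehicle for no effect and no enzyme for full effect; nearly all actives have a fitted effect of over 35% in size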
RECQ1 inh = qHTS Assay for Inhibitors of RecQ-Like Dna Helicase 1 (RECQ1); RECQ1 DNA unwinding, red fluorescence kinetic read; AID 2549, 2010; ATP-dependent DNA helicase Q1 (Homo sapiens), P46063; Potency, µM (highest dose often 57.3 µM), for inactives: at the highest dose activity, negative = inhibition, usual class: inhibitors; 240,000 tested, 0.54% active;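 note: plate controls were vehicle for no effect and no enzyme for full effect; nearly all actives have a fitted effect of over 30% in size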
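50 nM RECQ1T1 preincubated 15 min with compound in Tris pH 8.0 buffer with MgCl2, DTT, Tween-20 and 2.5 ug/ml poly(dI-dC); started with 200 nM TAMRA/BHQ-2 forked duplex and 2 mM ATP. Unwinding read as fluorescence (525/598 nm), two reads 2 h apart.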
FEN1 inh = qHTS Assay for the Inhibitors of Human Flap endonuclease 1 (FEN1) | 390,000 tested, 0.35% active | Potency, µM (doses to about 114 µM), without a hit: top-dose activity change, negative = inhibition, usual class: inhibitors | Recombinant FEN1 flap cleavage, fluorescence, 15 min | P39748; note: nearly all actives have a fitted effect of over 65% in size
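Potency values derive from four-parameter Hill fits of normalized qHTS data. The reaction used 10 nM FEN1 preincubated 15 min at room temperature with compound, then 50 nM DNA substrate, read at 0 and 15 min.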
APE1 inh = qHTS Assay for Inhibitors of the Human Apurinic/apyrimidinic Endonuclease 1 (APE1); recombinant APE1, TAMRA/BHQ-2 abasic DNA cleavage fluorescence; Potency, µM (doses to about 65.8 µM), for the others: at the highest dose activity change, negative = inhibition, actives largely listed as inhibitors; 350,000 tested, 0.35% active; AID 2517, 2012; DNA repair nuclease/redox regulator APEX1 (Homo sapiens), P27695;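 note: plate controls were vehicle for no effect and reference inhibitor for full effect; nearly all actives have a fitted effect of over 55% in size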
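APE1 at 0.75 nM preincubated 15 min at room temperature with compound. Reaction then started with 50 nM double-stranded THF-abasic substrate labelled with TAMRA/BHQ-2, and 525/598 nm fluorescence read kinetically. Activity taken as third-minus-first read difference, normalized to DMSO and NSC13755 controls.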
* = called active by the depositor; [ ] = another dose, or the depositor's remark. Calls come from the whole dose curve; as a rule, active = well fitted curve in the direction sought with a large enough effect; inconclusive = small, poorly fitted or top-dose-only effect, or another doubt; inactive = no such curve, though single readings can be large; an effect the other way counts as inactive or inconclusive. Unless noted, % is set by controls: 0 for no effect and ±100 for the full control effect; potency is the fitted concentration of half-maximal effect.

Nc1nc2c(nc(Br)n2[C@@H]2O[C@H]3COP(=O)(O)O[C@H]3[C@@H]2O)c(=O)[nH]1 was read as TDP1 block -9.4%[56.1 µM], BLM helicase inh -0.9%, RECQ1 inh -1.9% and APE1 inh 2.3%.
Screening COC(=O)C1CCN(C(=O)COC(=O)CNS(=O)(=O)c2ccc(SC)c([N+](=O)[O-])c2)CC1 returned TDP1 block 35.5µM*, FEN1 inh -10.0% and APE1 inh 11.9µM*.
Screening O=C1C=C(O)c2cccc3cccc1c23 returned BLM helicase inh -3.7%, FEN1 inh 2µM* and APE1 inh 17.5%.
Screening O=C(O)c1cc(-c2ccc(/C=C3\NC(=O)N(c4ccc(Cl)cc4)C3=O)o2)ccc1Cl returned TDP1 block 6.31µM*, BLM helicase inh 52.2%, RECQ1 inh inconclusive, FEN1 inh inconclusive and APE1 inh 25.1µM*.
Screening CCOc1ccc(NC(=O)Cn2sc3nc(C)cc(C)c3c2=O)cc1 returned TDP1 block 0.0%, BLM helicase inh -1.3%, RECQ1 inh -5.6%, FEN1 inh 89.1µM* and APE1 inh 2.0%.
CN(C)CCOc1nc(-c2ccccc2)nc2c1oc1ccccc12 was read as TDP1 block 3.1%, BLM helicase inh 156.3%, RECQ1 inh 5.5%, FEN1 inh 50.1µM* and APE1 inh -11.2%.
Screening Cc1n[nH]c(C)c1Sc1ccccc1[N+](=O)[O-] returned TDP1 block 1.2%, BLM helicase inh -7.2%, RECQ1 inh -4.4%, FEN1 inh -2.1% and APE1 inh -4.3%.
`COc1ccc(CNC(=O)Cn2ncn3nc(-c4cccs4)cc3c2=O)cc1` gave TDP1 block 2.9%, BLM helicase inh -3.4% and FEN1 inh -7.7%.
For CCCCCC(=O)Nc1cc(S(=O)(=O)O)cc2cc(S(=O)(=O)O)cc(O)c12 the results were FEN1 inh 10µM*.
`COCc1cc(C)nc(N/N=C/c2ccc(-c3ccc(C(=O)O)c(Cl)c3)o2)c1C#N` gave TDP1 block 28.2µM*, BLM helicase inh -0.7%, RECQ1 inh inconclusive and APE1 inh inconclusive.
Nc1nc2c(ncn2C2CC(O)C(CO)O2)c(=O)[nH]1 (configuration not stated) was read as TDP1 block 8.9%[56.1 µM], BLM helicase inh 1.9%, RECQ1 inh inactive and APE1 inh 12.3%.
`O=C(O)c1[nH]c2ccccc2c1C(c1cc(Cl)cc([N+](=O)[O-])c1O)c1c(C(=O)O)[nH]c2ccccc12` gave BLM helicase inh -5.0%, FEN1 inh 79.4µM* and APE1 inh -1.7%.
For O=C(O)c1cccc(-c2ccc(/C=C3/SC(=Nc4ccccc4)N(Cc4cccnc4)C3=O)o2)c1 the results were BLM helicase inh -17.0%, FEN1 inh inconclusive and APE1 inh 7.52µM*.
Cc1ccc(CSC2=NS(=O)(=O)c3ccccc32)cc1 was read as TDP1 block -2.4% and FEN1 inh -18.2%.
`COc1cc(F)c(S(=O)(=O)N2CCCN(S(=O)(=O)c3ccc(NC(C)=O)cc3)CC2)c(F)c1` gave TDP1 block 0.1%.
`O=C(NCCO)c1ccc2nc(-c3ccco3)c(-c3ccco3)nc2c1` gave BLM helicase inh -26.7%, RECQ1 inh -28.1%, FEN1 inh 44.7µM* and APE1 inh inconclusive.
Screening N#C/C(=C\c1ccc(-c2cc(Cl)ccc2Cl)o1)C(=O)Nc1ccccc1C(=O)O returned TDP1 block -5.7%[12.3 µM], BLM helicase inh 11.2µM* and FEN1 inh inconclusive.
CNc1ncncc1-c1ccccc1OC was read as TDP1 block 28.2µM*, BLM helicase inh 1.0%, RECQ1 inh -3.3% and APE1 inh 3.9%.
COc1cc(Nc2ncc3c(n2)CCN(Cc2ccc(OC(C)C)c(OC)c2)C3)cc(OC)c1 was read as TDP1 block 11.2%, BLM helicase inh -7.3% and FEN1 inh -5.4%.
`Cc1cccc(OCCn2nnc3sc4c(c3c2=O)CCCC4)c1` gave TDP1 block -2.3%, BLM helicase inh -6.0% and FEN1 inh -13.3%.
For CC(C)c1nn2c(=O)cc(COC(=O)CNC(=O)c3ccccc3Cl)nc2s1 the results were TDP1 block 3.2%, BLM helicase inh -1.5% and FEN1 inh -3.7%.
Screening CCCCC/C=C\C/C=C\C/C=C\C=C\C1CCCC(=O)O1 (configuration not stated) returned TDP1 block 6.9%, BLM helicase inh -0.5%, RECQ1 inh 3.7% and APE1 inh -0.7%.
For COc1ccc(C(=O)Nc2ccc3nc4c(c(Nc5ccccc5OC)c3c2)CCCC4)c(OC)c1 the results were TDP1 block 11.8%, BLM helicase inh -2.9% and FEN1 inh -5.1%.
`O=c1oc2cc(O)ccc2c2oc3cc(O)ccc3c12` gave TDP1 block -2.7%, BLM helicase inh inconclusive, RECQ1 inh 31.6µM*, FEN1 inh 39.8µM* and APE1 inh inconclusive.
`Nc1nc(SCc2ccccc2)c2[nH]cnc2n1` gave TDP1 block 1.2%, BLM helicase inh -1.4%, FEN1 inh -8.3% and APE1 inh 40.7%.
`O=C(/C=C/c1cccnc1)c1ccc(NC(=O)c2cccc(Br)c2)cc1` gave TDP1 block 0.0%, BLM helicase inh -5.9%, RECQ1 inh -7.4%, FEN1 inh -12.7% and APE1 inh -5.3%.
`Cc1cccc(C2=NN(c3ccccc3)[C@H](CO)[C@H]2c2ccc(Cl)cc2)c1` gave TDP1 block -13.7%[56.1 µM], BLM helicase inh -12.6%[75.6 µM], RECQ1 inh -20.6%[81.1 µM], FEN1 inh -8.4% and APE1 inh -11.9%.
CC(Cc1c[nH]c2ccccc12)C(=O)O (configuration not stated) was read as TDP1 block -3.8%, BLM helicase inh -7.0%, RECQ1 inh 35.5µM*, FEN1 inh 13.9% and APE1 inh inconclusive.
O=C(COC(=O)c1cc(-c2ccco2)nc2ccccc12)NCc1ccccc1 was read as TDP1 block -3.5%, BLM helicase inh -7.6%, RECQ1 inh -5.4%, FEN1 inh 8.1% and APE1 inh -0.6%.
`CCN(CC)C(=O)c1sc2c(c1C)c(=O)n(CCc1ccccc1)c(=O)n2Cc1ccc(C)cc1` gave TDP1 block 5.4%, BLM helicase inh -9.7% and FEN1 inh 8.6%.
COC(=O)c1nc(Nc2cc(F)cc(F)c2)nc(NC2CCCC2)n1 was read as TDP1 block -0.1%.

Screens (PubChem)
